From PubChem BioAssay come the findings set out here.

Assay [1] in a line: binders of probe aFSTL3 on microarray, primary screen, stem cell growth factor project, biochemical, small-molecule microarray, fluorescence 635/667 (AID 1064).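 Also: measures binding of the biotinylated anti-FSTL3 antibody to printed compounds.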 To be noted: higher = more signal.
Assay [2] in a line: binders from COS7 lysate, DM2A8 probe, primary screen, torsin A project, cell lysate, small-molecule microarray, fluorescence 635/667 (AID 1065). To be noted: higher = more signal, COS7 lysate expressing mutant human TOR1A.
A short description of assay [3]: binders of probe aFGF2 on microarray, primary screen, stem cell growth factor project, biochemical, small-molecule microarray, fluorescence 635/667 (AID 1067).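 Also: measures binding of biotinylated aFGF2 protein to printed compounds on slides; z-score merges feature fluorescence and signal-to-noise across triplicate slides.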 To be noted: higher = more signal.
A short description of assay [4]: binders of probe aFGF10 on microarray, primary screen, stem cell growth factor project, biochemical, small-molecule microarray, fluorescence 635/667 (AID 1071).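 Also: score merges 667 nm spot intensity and signal to noise from triplicate slides.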 To be noted: higher = more signal.
Assay [5] deals with Neurogenic locus notch homolog protein 2 (Homo sapiens) (UniProt Q04721). Put plainly: Notch2 binders on small-molecule microarrays, primary screen, biochemical, small-molecule microarray, 635 nm fluorescence, stem cell growth factors (AID 1073). The settings on record: Notch2 binding, higher = more signal.
Sequence of Neurogenic locus notch homolog protein 2 (Homo sapiens) (Q04721 whole entry, looked up, canonical isoform): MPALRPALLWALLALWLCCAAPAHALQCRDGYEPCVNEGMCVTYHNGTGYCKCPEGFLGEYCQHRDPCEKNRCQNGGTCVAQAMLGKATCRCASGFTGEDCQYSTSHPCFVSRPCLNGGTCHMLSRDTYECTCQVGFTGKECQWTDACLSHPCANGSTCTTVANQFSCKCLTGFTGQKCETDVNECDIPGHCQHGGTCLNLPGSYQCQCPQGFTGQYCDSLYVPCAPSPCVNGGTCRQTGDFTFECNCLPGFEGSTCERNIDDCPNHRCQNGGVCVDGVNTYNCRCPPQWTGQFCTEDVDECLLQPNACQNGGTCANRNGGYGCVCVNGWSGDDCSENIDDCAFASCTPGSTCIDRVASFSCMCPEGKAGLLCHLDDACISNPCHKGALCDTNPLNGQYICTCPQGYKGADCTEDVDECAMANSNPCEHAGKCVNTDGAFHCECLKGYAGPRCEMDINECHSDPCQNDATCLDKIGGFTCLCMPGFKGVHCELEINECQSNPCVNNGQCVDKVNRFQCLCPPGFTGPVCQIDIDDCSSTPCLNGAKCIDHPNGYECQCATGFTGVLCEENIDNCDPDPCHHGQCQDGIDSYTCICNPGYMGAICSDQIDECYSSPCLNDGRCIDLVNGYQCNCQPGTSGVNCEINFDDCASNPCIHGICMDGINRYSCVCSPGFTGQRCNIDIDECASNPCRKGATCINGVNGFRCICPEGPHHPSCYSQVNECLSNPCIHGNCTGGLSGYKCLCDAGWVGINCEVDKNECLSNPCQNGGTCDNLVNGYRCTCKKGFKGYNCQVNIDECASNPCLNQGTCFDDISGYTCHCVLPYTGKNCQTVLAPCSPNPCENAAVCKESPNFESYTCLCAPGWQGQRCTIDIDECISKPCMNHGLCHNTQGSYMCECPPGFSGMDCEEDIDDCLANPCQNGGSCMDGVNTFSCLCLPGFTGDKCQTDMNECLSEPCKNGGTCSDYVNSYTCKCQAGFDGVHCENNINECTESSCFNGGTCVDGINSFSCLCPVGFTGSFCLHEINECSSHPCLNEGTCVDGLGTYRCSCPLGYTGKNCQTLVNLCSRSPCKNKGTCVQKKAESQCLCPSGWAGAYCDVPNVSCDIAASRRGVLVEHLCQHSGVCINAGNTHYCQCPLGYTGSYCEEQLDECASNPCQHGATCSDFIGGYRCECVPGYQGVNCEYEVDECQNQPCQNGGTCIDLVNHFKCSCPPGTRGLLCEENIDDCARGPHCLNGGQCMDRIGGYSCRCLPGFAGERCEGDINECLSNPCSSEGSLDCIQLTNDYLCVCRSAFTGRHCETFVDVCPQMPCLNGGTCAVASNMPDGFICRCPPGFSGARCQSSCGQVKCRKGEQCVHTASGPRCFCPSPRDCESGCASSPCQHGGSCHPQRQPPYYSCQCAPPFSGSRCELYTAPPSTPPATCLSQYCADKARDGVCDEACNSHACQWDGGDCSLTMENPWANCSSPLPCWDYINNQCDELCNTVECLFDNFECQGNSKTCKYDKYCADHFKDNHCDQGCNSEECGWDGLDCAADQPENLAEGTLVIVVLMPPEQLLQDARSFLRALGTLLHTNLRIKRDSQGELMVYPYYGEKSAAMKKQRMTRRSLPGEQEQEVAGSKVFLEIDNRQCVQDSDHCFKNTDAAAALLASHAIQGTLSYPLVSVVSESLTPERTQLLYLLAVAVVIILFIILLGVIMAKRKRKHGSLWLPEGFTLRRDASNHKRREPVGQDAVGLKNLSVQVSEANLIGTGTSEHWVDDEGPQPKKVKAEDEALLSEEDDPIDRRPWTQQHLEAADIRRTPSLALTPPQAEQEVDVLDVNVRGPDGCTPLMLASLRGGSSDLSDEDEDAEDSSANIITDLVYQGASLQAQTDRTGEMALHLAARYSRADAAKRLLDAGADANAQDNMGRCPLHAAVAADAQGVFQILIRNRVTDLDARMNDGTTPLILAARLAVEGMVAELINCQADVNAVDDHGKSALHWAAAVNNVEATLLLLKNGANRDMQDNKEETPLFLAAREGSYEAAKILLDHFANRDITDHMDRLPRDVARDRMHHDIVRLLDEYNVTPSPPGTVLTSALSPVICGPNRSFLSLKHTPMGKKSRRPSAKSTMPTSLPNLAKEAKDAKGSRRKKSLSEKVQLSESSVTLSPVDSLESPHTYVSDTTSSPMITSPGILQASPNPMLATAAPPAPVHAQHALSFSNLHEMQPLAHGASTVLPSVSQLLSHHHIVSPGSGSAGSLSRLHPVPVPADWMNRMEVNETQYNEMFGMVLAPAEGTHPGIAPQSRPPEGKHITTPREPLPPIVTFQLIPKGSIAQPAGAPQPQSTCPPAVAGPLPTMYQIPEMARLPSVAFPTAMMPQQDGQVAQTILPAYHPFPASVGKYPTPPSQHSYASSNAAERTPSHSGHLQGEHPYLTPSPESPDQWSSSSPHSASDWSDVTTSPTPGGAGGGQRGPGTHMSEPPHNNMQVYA
In assay [6] the target is Pro-neuregulin-1, membrane-bound isoform (Homo sapiens) (UniProt Q02297). Put plainly: NRG1 binders on small-molecule microarrays, primary screen, psychiatric disease protein project, biochemical, small-molecule microarray, fluorescence 635/667 (AID 1075).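 Also: score combines 667 nm spot fluorescence with signal to noise.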 To be noted: NRG1 binding, 635 nm fluorescence, higher = more signal.
Sequence of Pro-neuregulin-1, membrane-bound isoform (Homo sapiens) (Q02297 whole entry, looked up, the tested form may be a part, canonical isoform): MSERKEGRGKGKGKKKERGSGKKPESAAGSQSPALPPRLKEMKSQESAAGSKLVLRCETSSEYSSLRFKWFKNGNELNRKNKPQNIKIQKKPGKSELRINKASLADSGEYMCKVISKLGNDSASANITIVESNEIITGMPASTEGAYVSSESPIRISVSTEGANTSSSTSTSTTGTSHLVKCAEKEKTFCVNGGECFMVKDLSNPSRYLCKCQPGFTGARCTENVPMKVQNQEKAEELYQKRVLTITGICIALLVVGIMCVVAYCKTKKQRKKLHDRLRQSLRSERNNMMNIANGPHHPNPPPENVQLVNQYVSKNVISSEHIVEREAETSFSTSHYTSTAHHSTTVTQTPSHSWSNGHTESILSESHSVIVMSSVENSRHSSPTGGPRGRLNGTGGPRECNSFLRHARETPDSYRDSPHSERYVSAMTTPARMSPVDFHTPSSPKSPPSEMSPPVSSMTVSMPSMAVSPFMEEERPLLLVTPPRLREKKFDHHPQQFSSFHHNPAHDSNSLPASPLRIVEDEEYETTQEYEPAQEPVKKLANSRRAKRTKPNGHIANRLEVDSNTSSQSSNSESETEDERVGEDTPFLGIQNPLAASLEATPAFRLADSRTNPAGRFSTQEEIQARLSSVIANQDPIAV
For assay [7], the system named is Neuregulin-1 EGF-like domain. Nature of the assay: binders of neuregulin-1 EGF-like domain, primary screen, biochemical, small-molecule microarray, 635 nm fluorescence (AID 1081).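 Also: binding of the protein to compounds printed on small-molecule microarray slides.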 The settings on record: small-molecule microarray binding, higher = more signal.
The nature of assay [8]: FRG1 promoter luciferase signal modulators, primary screen, FRG1 inhibition for FSHD, cell-based, C2C12 myotubes, firefly/Renilla luciferase, luminescence (AID 1084). To be noted: higher = more signal, called active from +8 up or from −8 down.
Assay [9] is described as follows: binders of probe aFST on microarray, primary screen, stem cell growth factor project, biochemical, small-molecule microarray, fluorescence 635/667 (AID 1086).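 Also: score merges 667 nm fluorescence with signal-to-noise of each printed compound spot.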 To be noted: higher = more signal.
Assay [10] can be described thus: binders of probe aHhip on microarray, primary screen, stem cell growth factor project, biochemical, small-molecule microarray, fluorescence 635/667 (AID 1087).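 Also: score merges spot fluorescence at 667nm with spot signal to noise ratio.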 To be noted: higher = more signal.
Assay [11] concerns PRMT1 (protein arginine N-methyltransferase 1). Put plainly: PRMT1 binders on small-molecule microarrays, primary screen, biochemical, small-molecule microarray, 635 nm fluorescence (AID 1088).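 Also: binding of Prmt1 protein to compounds spotted on small-molecule microarray slides.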 To be noted: small-molecule microarray binding, higher = more signal.
Assay [12] can be described thus: yeast growth modulation, basal conditions, primary screen, YJM789 clinical isolate, OD600, 24 h (AID 1089).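 Also: growth of clinical yeast isolate S. cerevisiae YJM 789 seeded 1000 cells per well; test concentration not given here.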 To be noted: S. cerevisiae YJM789 growth, higher = more signal, called active from +8 up or from −8 down.
Assay [13] is described as follows: fission yeast growth modulation, primary screen, strain 972, OD600, 24 h, no modulator (AID 1090).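 Also: basal condition with compound alone and no growth modifier present; test concentration not given here.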 To be noted: S. pombe 972 growth, higher = more signal, called active from +8 up or from −8 down.
A short description of assay [14]: S. cerevisiae growth modulation with rapamycin, primary screen, strain BY4716, OD600, 96 h (AID 1091). Also: test concentration not given here. The settings on record: higher = more signal, called active from +8 up or from −8 down.
Assay [15] addresses Torsin-1A-interacting protein 2 (Homo sapiens) (UniProt Q8NFQ8). Nature of the assay: LULL1 binders on small-molecule microarray, primary screen, cell lysate, human LULL1 lysate, 635/667 nm fluorescence (AID 1092).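 Also: probe is lysate of COS7 cells overexpressing human LULL1; score merges per-feature 667 nm fluorescence with signal-to-noise.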 The settings on record: hLULL1 lysate binding, 635 nm fluorescence, higher = more signal.
Assay [16] in a line: E. coli growth modulation, two-sided OD650, primary screen, E. coli filamentation project, strain DRC41, 24 h (AID 1093).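 Also: MC1000 strain lacking acrAB efflux and sulA so SOS filamentation is blocked; test concentration not given here.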 To be noted: OD650, 24 h, higher = more signal, called active from +8 up or from −8 down.
Assay [17] can be described thus: small-molecule microarray binders of probe aLefty2, primary screen, biochemical, biotinylated probe, 635/667 nm fluorescence (AID 1094).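 Also: score merges spot fluorescence near 667 nm with spot signal-to-noise ratio.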 To be noted: higher = more signal.
Assay [18] deals with Noggin (protein binding on small-molecule microarray). Put plainly: Noggin binders on small-molecule microarray, primary screen, biochemical, 635/667 nm fluorescence (AID 1095).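 Also: score merges 667 nm feature fluorescence with signal to noise over triplicate slides.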 The settings on record: 635 nm fluorescence, higher = more signal.
Assay [19] deals with Neurogenic locus notch homolog protein 3 (Homo sapiens) (UniProt Q9UM47). Put plainly: NOTCH3 binders on small-molecule microarray, primary screen, biochemical, 635/667 nm fluorescence (AID 1096). The settings on record: NOTCH3 binding, 635 nm fluorescence, higher = more signal.
Assay [20] in a line: small-molecule microarray binders of probe aEGFR, primary screen, biochemical, biotinylated probe, 635/667 nm fluorescence (AID 1097).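 Also: probe is a biotinylated anti-EGFR antibody binding compounds printed on slides; score combines fluorescence near 667 nm and signal to noise of each spot.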 To be noted: higher = more signal.

Activity calls are given as the source filed them.

Sequence of Torsin-1A-interacting protein 2 (Homo sapiens) (Q8NFQ8 whole entry, looked up): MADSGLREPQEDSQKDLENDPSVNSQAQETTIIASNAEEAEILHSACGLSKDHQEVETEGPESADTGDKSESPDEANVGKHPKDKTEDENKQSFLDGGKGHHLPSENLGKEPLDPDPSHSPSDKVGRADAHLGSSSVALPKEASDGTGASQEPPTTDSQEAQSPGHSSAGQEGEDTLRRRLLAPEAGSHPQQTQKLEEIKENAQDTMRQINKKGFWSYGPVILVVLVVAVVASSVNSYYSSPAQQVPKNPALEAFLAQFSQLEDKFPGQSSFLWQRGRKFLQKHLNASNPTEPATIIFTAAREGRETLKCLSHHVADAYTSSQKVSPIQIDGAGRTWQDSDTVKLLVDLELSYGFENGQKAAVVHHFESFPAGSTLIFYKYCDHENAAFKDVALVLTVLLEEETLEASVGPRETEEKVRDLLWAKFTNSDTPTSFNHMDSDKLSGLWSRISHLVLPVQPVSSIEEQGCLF

Regarding `CN1C(=O)C2C=CC(C(O)c3cccc4ccccc34)N(NC(=O)OC(C)(C)C)C2C1=O` (stereo not given), the composite z-score was found to be 1.07 in assay [1]; 1.79 in [2]; 0.194 in [3]; 0.586 in [4]; 1.37 in assay [5]; 2.11 in assay [6]. The composite z-score in assay [7] was 1.15; in assay [9] it was 1.4; in assay [10], -0.0296; in assay [11], 1.25; in [15] it was 2.63; in assay [17] it was 0.712. The composite z-score was -0.773 in [18], 1.02 in [19] and 0.37 in assay [20]. Further, the z-score in [8] is 0.93 (inactive); in [12] it was -1.04 (inactive); in assay [13] it was -0.397 (inactive); in [14], -0.0612 (inactive); in assay [16], -0.094 (inactive).
For the compound `C/C=C/[C@@H](CCn1cc([C@H](O)c2ccccc2)nn1)[Si](C)(C)c1ccc(OC)cc1`, the composite z-score in assay [1] is 0.683; in assay [2], 1.28; in [3], -0.0462; in assay [4], -0.135; in assay [5], -1.5; in [6], 1.29. Also, the composite z-score was 0.96 in assay [7]; -1.12 in [9]; -0.236 in [10]; 1.03 in assay [11]; 1.33 in assay [15]; -0.171 in [17]. Besides, the results for the composite z-score in assay [18], in assay [19] and in assay [20] were -0.385, -0.498 and -0.298, respectively. For the same compound, the z-score is -1.41 (inactive) in assay [8]; -2.41 (inactive) in assay [12]; -0.143 (inactive) in assay [13]; -0.0906 (inactive) in assay [14]; 1.43 (inactive) in assay [16].
Consider `CC[C@@H]1[C@@H]2C3C(=O)N(CC)C(=O)C3CC(=O)[C@@H]2[C@H](c2ccc(C)cc2)N1S(=O)(=O)c1ccc(C)cc1` (stereo not given in full), for which the composite z-score in [1] is -0.38; in assay [2], 0.0428; in assay [3] it was 0.161; in assay [4] it was 0.383; in assay [5], 1.56; in [6], 1.37. Besides, the composite z-score was 1.1 in assay [7]; 0.635 in assay [9]; -0.19 in [10]; 1.29 in assay [11]; 3.3 in [15]; -0.128 in [17]. Further, the composite z-score in [18] was 0.381; in assay [19], 0.919; in [20], -0.0371. Moreover, the z-score was -1.04 (inactive) in assay [8]; -2.69 (inactive) in [12]; 0.321 (inactive) in [13]; 0.336 (inactive) in assay [14]; 0.957 (inactive) in [16].
Regarding `CC(C)C(CO)N1C(=O)[C@@H]2[C@H]3C(=O)OCC=C[C@H]3OC23C=CCN(Cn2nnc4ccccc42)C(=O)[C@@H]13` (stereo not given in full), the composite z-score in assay [1] is 0.449; in [2], -0.292; in assay [3], -0.192; in assay [4], -0.579; in assay [5], -1.06; in assay [6] it was -0.78. The composite z-score in assay [7] was 0.332; in assay [9], -0.499; in assay [10] it was -0.137; in assay [11] it was -0.0697; in assay [15] it was 0.704; in assay [17], -0.262. Besides, the composite z-score is -2.09 in assay [18], -0.254 in [19] and -0.2 in assay [20]. For the same compound, the z-score was -0.194 (inactive) in [8]; 1.14 (inactive) in [12]; 1.13 (inactive) in assay [13]; 0.779 (inactive) in assay [14]; 0.701 (inactive) in [16].
Regarding `CCOc1cc(C(O)C2C=CC3C(=O)NC(=O)C3N2Nc2ccccn2)ccc1O` (stereo not given), the composite z-score in assay [1] was -0.373; in assay [2] it was 0.123; in assay [3], -0.0094; in assay [4], 0.458; in [5], 0.257; in assay [6] it was 0.18. For the same compound, the composite z-score in assay [7] is 0.117; in assay [9], 0.0771; in [10], -0.132; in [11], -0.0438; in assay [15] it was 0.394; in assay [17], -0.0708. Moreover, the composite z-score in assay [18] was 0.195; in [19], 0.0082; in assay [20], -0.0947. Besides, the z-score is -0.027 (inactive) in assay [8]; 0.128 (inactive) in [12]; 1.33 (inactive) in assay [13]; -0.0339 (inactive) in [14]; -0.977 (inactive) in [16].
`CN(C)CCCCCCNC(=O)[C@@H]1C[C@@H]2C(=O)NCC(=O)N2[C@@H]1c1ccc(O)cc1`: the composite z-score in assay [1] is -0.316; in assay [2], 1.51; in [3], 0.0231; in assay [4] it was 1.26; in assay [5], 0.194; in assay [6], 0.504. The composite z-score in assay [7] was 1.34; in assay [9], 0.92; in [10], 0.107; in [11] it was 1.53; in [15] it was 2.72; in assay [17], -0.16. Besides, the composite z-score was 1.47 in assay [18], 1.04 in assay [19] and -0.0304 in assay [20]. The z-score in assay [8] is 2.08 (inactive); in assay [12], -1.2 (inactive); in assay [13], -0.639 (inactive); in assay [14], -0.296 (inactive); in assay [16], -0.427 (inactive).
Regarding `Cc1ccc(N2C(=O)c3ccccc3[C@](C)(C(=O)NC(C)C)[C@@H]2c2ccc(CO)cc2)nc1`, the composite z-score was 1.57 in assay [1]; -1.06 in assay [2]; -0.254 in assay [3]; -1.11 in [4]; -1.61 in [5]; -1.55 in assay [6]. In addition, the composite z-score in assay [7] is 0.787; in assay [9], -0.927; in assay [10], 0.119; in [11], 0.595; in assay [15], 3.07; in assay [17], -0.0153. Further, the composite z-score in [18] is -2.13; in assay [19], -0.572; in assay [20], -0.36. Further, the z-score in assay [8] is -0.0923 (inactive); in assay [12], -0.273 (inactive); in assay [13], -1.14 (inactive); in assay [14] it was -1.8 (inactive); in assay [16], 1.19 (inactive).
In the case of `CCCC=C(CCC)[C@@H](NS(=O)(=O)c1cccc2cccnc12)c1ccc(C(=O)OC)cc1`, the composite z-score was found to be 3.16 in [1]; 1.19 in [2]; 0.84 in assay [3]; 1.65 in assay [4]; 1.59 in assay [5]; 0.136 in assay [6]. Moreover, the composite z-score in [7] was 0.83; in assay [9], 3.43; in assay [10], 0.754; in [11], 0.763; in assay [15] it was 0.472; in [17], 0.679. The results for the composite z-score in assay [18], in assay [19] and in assay [20] were 2.03, 0.542 and 1.35, respectively. Further, the z-score in assay [8] was 1.76 (inactive); in [12] it was 0.797 (inactive); in assay [13], -0.271 (inactive); in assay [14] it was 0.823 (inactive); in assay [16], -0.376 (inactive).
Turning to `CC(C)(C)OC(=O)CC[C@]1(C(=O)O)COC(c2ccc(OCCCO)cc2)=N1`, the composite z-score in [1] was 0.303; in assay [2], 2.38; in [3] it was -0.0279; in [4], -0.011; in assay [5], 0.541; in assay [6], 1.98. The composite z-score was 1.45 in [7]; 0.556 in [9]; -0.0296 in [10]; -1.22 in assay [11]; 1.29 in [15]; 0.12 in assay [17]. The composite z-score is -1.09 in [18], -0.463 in [19] and -0.0575 in [20]. Besides, the z-score in assay [8] is 0.394 (inactive); in [12], 0.923 (inactive); in assay [13] it was 0.179 (inactive); in assay [14] it was 0.197 (inactive); in assay [16], -0.079 (inactive).
With `[N-]=[N+]=Nc1ccccc1[C@H]1OC(c2ccc(OCCCO)cc2)=N[C@@]1(Cc1ccccc1)C(=O)NCc1ccccc1`, the composite z-score was -0.274 in [1]; -0.357 in [2]; 0.0722 in assay [3]; 0.639 in assay [4]; 1.12 in [5]; 0.883 in [6]. Also, the composite z-score in [7] is 0.567; in assay [9] it was 0.686; in [10], 0.0373; in assay [11] it was 1.57; in assay [15], 2.79; in assay [17], -0.0192. The composite z-score in [18] is 0.641; in assay [19], 1.04; in [20], -0.0066. For the same compound, the z-score in assay [8] is -1.55 (inactive); in assay [12], -2.78 (inactive); in [13], -2.1 (inactive); in [14] it was 1.12 (inactive); in [16] it was 1.81 (inactive).
